Assay in all cases: DAPPL (digital affinity profiling via proximity ligation, sequencing); 10 mM Tris-HCl pH 7.5, 50 mM NaCl, 1 mM DTT, 4% glycerol, room temperature, 30 min; GST-TFs on glutathione beads, 16-mer random dsDNA library, 0.1% formaldehyde crosslink after washing; high values mean tight binding
Common to all, as to conditions: protein: recombinant; tags: N-terminal GST; dsDNA, one strand shown

One experiment concerns the target T1, ERF (Homo sapiens, UniProt P50548 1-548).
T1 sequence: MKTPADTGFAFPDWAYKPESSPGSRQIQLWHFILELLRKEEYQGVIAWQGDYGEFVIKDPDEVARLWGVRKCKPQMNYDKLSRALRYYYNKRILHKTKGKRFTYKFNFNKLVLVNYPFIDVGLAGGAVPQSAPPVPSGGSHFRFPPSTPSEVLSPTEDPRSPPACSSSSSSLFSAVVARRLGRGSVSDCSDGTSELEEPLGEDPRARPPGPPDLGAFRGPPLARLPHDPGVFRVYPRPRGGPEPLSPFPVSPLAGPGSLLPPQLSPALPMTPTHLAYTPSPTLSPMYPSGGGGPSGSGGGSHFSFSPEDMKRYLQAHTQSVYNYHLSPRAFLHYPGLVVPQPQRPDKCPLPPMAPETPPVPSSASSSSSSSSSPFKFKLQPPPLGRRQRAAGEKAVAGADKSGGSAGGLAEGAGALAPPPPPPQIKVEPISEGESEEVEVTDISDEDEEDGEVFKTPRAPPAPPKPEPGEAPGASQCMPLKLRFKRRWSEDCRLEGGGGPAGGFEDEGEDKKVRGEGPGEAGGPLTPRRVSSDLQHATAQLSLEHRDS
The procedure, abridged: (§1)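 A tag-only sample was pooled with DNA-barcoded human transcription factors that had been expressed in yeast as GST fusions and captured on glutathione beads. The pools were incubated for 30 min at room temperature with 200 nmole of a random double-stranded 16-mer DNA library in Tris/NaCl/DTT/glycerol buffer, then washed, crosslinked with 0.1% formaldehyde, proximity-ligated (BsaI/T4 ligase, 1 h, 37 °C), PCR-amplified and sequenced on an Illumina NextSeq500. Binding signal is each hexamer's read frequency for a factor divided by its frequency for the tag-only sample.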

A further experiment addresses T2, ETV3L (Homo sapiens, UniProt Q6ZN32 1-361).
T2 sequence: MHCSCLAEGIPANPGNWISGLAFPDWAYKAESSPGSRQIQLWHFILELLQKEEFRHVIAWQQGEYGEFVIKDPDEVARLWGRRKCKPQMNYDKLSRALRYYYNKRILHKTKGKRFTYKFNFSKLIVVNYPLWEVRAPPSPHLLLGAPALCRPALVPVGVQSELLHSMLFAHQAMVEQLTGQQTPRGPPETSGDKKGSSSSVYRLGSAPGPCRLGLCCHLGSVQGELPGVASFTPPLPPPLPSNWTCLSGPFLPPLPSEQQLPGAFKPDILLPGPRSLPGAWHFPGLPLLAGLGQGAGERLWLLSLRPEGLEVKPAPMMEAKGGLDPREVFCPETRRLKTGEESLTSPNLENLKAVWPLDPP
In a few lines:
as §1

The next experiment addresses T3, ETS2 (Homo sapiens, UniProt P15036 1-469).
T3 sequence: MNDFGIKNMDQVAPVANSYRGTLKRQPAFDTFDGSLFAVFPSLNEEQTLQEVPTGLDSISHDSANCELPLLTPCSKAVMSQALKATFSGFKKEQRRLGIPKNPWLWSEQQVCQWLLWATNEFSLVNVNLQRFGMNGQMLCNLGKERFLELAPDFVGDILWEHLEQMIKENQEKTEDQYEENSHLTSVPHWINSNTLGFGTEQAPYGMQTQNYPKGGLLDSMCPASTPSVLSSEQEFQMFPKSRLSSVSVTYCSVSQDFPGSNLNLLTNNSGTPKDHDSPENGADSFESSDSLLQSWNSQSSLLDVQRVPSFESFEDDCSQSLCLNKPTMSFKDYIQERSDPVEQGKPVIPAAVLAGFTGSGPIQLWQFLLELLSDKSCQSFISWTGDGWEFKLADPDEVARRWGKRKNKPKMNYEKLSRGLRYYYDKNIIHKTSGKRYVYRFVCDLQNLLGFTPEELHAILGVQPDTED
In a few lines: as §1

The next experiment addresses T4, SPDEF (Homo sapiens, UniProt O95238 1-335).
T4 sequence: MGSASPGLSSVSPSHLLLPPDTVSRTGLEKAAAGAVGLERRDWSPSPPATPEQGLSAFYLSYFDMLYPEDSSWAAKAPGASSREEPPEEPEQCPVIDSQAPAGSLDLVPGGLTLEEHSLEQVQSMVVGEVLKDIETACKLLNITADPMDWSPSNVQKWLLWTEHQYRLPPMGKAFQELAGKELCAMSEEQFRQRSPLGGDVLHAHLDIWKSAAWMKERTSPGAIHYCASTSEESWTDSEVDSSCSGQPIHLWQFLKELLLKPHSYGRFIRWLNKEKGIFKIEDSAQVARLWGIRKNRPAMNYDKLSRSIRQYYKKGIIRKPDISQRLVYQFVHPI
In a few lines:
as §1

A further experiment deals with T5, ETV7 (Homo sapiens, UniProt Q9Y603 1-341).
T5 sequence: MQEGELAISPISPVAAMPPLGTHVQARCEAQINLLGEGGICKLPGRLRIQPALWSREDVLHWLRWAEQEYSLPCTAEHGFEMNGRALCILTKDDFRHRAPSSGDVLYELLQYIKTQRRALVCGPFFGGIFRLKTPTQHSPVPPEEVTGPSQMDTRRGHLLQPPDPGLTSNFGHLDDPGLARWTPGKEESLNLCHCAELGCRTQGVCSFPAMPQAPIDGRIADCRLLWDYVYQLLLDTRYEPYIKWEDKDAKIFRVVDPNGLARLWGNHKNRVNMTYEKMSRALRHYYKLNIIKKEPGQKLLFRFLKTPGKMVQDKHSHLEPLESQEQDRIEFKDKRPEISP
The procedure, abridged:
as §1

In another experiment the target is T6, ELF5 (Homo sapiens, UniProt Q9UKW6-2 1-255).
T6 sequence: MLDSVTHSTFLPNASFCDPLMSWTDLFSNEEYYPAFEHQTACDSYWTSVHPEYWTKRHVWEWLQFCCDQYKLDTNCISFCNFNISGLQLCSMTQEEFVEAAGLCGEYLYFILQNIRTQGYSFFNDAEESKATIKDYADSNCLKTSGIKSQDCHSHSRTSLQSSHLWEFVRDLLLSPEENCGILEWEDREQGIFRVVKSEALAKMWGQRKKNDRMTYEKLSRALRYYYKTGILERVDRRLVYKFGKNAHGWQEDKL
The procedure, abridged:
as §1

A further experiment addresses ETV6 (Homo sapiens, UniProt P41212 1-452). The procedure, abridged: as §1
The next experiment has as its target T7, ETV3 (Homo sapiens, UniProt P41162-2 1-143).
T7 sequence: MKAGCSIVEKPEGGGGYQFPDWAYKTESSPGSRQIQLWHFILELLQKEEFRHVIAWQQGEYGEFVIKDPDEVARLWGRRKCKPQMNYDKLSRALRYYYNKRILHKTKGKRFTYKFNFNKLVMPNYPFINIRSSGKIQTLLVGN
The procedure, abridged: as §1

Sequence of ETV6 (P41212 whole entry): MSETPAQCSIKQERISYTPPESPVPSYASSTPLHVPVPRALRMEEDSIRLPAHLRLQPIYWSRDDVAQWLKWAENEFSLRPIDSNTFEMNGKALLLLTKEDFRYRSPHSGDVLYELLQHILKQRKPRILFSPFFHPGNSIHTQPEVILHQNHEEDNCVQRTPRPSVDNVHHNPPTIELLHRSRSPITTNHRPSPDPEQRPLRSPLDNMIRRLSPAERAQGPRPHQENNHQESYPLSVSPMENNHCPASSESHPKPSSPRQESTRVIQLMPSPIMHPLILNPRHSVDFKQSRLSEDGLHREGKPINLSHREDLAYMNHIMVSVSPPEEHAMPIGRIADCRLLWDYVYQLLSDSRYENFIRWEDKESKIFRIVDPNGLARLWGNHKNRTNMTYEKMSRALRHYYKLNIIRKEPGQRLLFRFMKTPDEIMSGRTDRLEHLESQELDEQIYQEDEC

For TTATAG, the binding signal with ERF was 1.24 fold enrichment (6-mer frequency, TF over GST control); in the experiment with ETV3L, 1.28 fold enrichment (6-mer frequency, TF over GST control); in the experiment with ETS2 it was 1.33 fold enrichment (6-mer frequency, TF over GST control); in the experiment with SPDEF it was 1.19 fold enrichment (6-mer frequency, TF over GST control); with ETV7, 1.24 fold enrichment (6-mer frequency, TF over GST control); with ELF5, 1.15 fold enrichment (6-mer frequency, TF over GST control). In addition, in the experiment with ETV6, the binding signal is 1.16 fold enrichment (6-mer frequency, TF over GST control).
In the case of CAAGCA, the binding signal was 1.15 fold enrichment (6-mer frequency, TF over GST control) with ERF; 1.17 fold enrichment (6-mer frequency, TF over GST control) with ETV3L; 1.25 fold enrichment (6-mer frequency, TF over GST control) with ETS2; 1.06 fold enrichment (6-mer frequency, TF over GST control) in the experiment with SPDEF; 1.1 fold enrichment (6-mer frequency, TF over GST control) with ETV7; 1.11 fold enrichment (6-mer frequency, TF over GST control) with ELF5. For the same sequence, the binding signal with ETV3 is 1.16 fold enrichment (6-mer frequency, TF over GST control); with ETV6, 1.14 fold enrichment (6-mer frequency, TF over GST control).
For TACCGC, the binding signal with ERF is 1.1 fold enrichment (6-mer frequency, TF over GST control); with ETV3L it was 1.14 fold enrichment (6-mer frequency, TF over GST control); with ETS2, 1.05 fold enrichment (6-mer frequency, TF over GST control); with SPDEF it was 1.17 fold enrichment (6-mer frequency, TF over GST control); in the experiment with ETV7 it was 1.13 fold enrichment (6-mer frequency, TF over GST control); with ELF5, 1.08 fold enrichment (6-mer frequency, TF over GST control). For the same sequence, the binding signal was 1.12 fold enrichment (6-mer frequency, TF over GST control) with ETV3 and 1.04 fold enrichment (6-mer frequency, TF over GST control) with ETV6.
Turning to ATACCA, the binding signal with ERF was 1.06 fold enrichment (6-mer frequency, TF over GST control); with ETV3L it was 1.08 fold enrichment (6-mer frequency, TF over GST control); with ETS2, 1.06 fold enrichment (6-mer frequency, TF over GST control); with SPDEF, 1 fold enrichment (6-mer frequency, TF over GST control); with ETV7, 1.02 fold enrichment (6-mer frequency, TF over GST control); in the experiment with ELF5 it was 1.03 fold enrichment (6-mer frequency, TF over GST control). Besides, the binding signal with ETV6 is 1.01 fold enrichment (6-mer frequency, TF over GST control).
Turning to GTAATG, the binding signal with ERF is 1.12 fold enrichment (6-mer frequency, TF over GST control); with ETV3L it was 1.11 fold enrichment (6-mer frequency, TF over GST control); with ETS2 it was 1.07 fold enrichment (6-mer frequency, TF over GST control); in the experiment with SPDEF, 1.15 fold enrichment (6-mer frequency, TF over GST control); with ETV7, 1.05 fold enrichment (6-mer frequency, TF over GST control); in the experiment with ELF5 it was 1.1 fold enrichment (6-mer frequency, TF over GST control). Besides, in the experiment with ETV6, the binding signal is 1.03 fold enrichment (6-mer frequency, TF over GST control).
As to TGCGTA, the binding signal is 1.15 fold enrichment (6-mer frequency, TF over GST control) in the experiment with ERF; 1.17 fold enrichment (6-mer frequency, TF over GST control) with ETV3L; 1.19 fold enrichment (6-mer frequency, TF over GST control) with ETS2; 1.12 fold enrichment (6-mer frequency, TF over GST control) in the experiment with SPDEF; 1.01 fold enrichment (6-mer frequency, TF over GST control) in the experiment with ETV7; 1.1 fold enrichment (6-mer frequency, TF over GST control) with ELF5. For the same sequence, in the experiment with ETV6, the binding signal was 1.11 fold enrichment (6-mer frequency, TF over GST control).
For GCAAAT, the binding signal with ERF was 1.11 fold enrichment (6-mer frequency, TF over GST control); in the experiment with ETV3L, 1.05 fold enrichment (6-mer frequency, TF over GST control); in the experiment with ETS2 it was 1.01 fold enrichment (6-mer frequency, TF over GST control); in the experiment with SPDEF, 1.11 fold enrichment (6-mer frequency, TF over GST control); with ETV7 it was 1.04 fold enrichment (6-mer frequency, TF over GST control); with ELF5, 1.01 fold enrichment (6-mer frequency, TF over GST control). In addition, the binding signal with ETV6 was 1 fold enrichment (6-mer frequency, TF over GST control).
Regarding TGTGTT, the binding signal with ERF is 1.08 fold enrichment (6-mer frequency, TF over GST control); with ETV3L, 1.15 fold enrichment (6-mer frequency, TF over GST control); in the experiment with ETS2, 1.06 fold enrichment (6-mer frequency, TF over GST control); with SPDEF, 1.21 fold enrichment (6-mer frequency, TF over GST control); with ETV7, 1.19 fold enrichment (6-mer frequency, TF over GST control); in the experiment with ELF5, 1.11 fold enrichment (6-mer frequency, TF over GST control). For the same sequence, the binding signal with ETV6 was 1.08 fold enrichment (6-mer frequency, TF over GST control).

The values are drawn from article PMC7862700, “An all-to-all approach to the identification of sequence-specific readers for epigenetic DNA modifications on cytosine”.
